Source: PubChem BioAssay (National Center for Advancing Translational Sciences (NCATS))
Hits are enriched below; roughly 4.6% of the tested compounds scored in any of these assays.
TRHR agonist: qHTS for Small Molecule Agonists and Allosteric Enhancers of Human TRH Receptor: Primary Screen for Agonists | TRHR cells, calcium flux fluo-8, FDSS agonist mode | activation, % at 2 µM | 0.18% of 360,000 active | AID 493084, 2011
Target sequence (P34981 whole entry, looked up): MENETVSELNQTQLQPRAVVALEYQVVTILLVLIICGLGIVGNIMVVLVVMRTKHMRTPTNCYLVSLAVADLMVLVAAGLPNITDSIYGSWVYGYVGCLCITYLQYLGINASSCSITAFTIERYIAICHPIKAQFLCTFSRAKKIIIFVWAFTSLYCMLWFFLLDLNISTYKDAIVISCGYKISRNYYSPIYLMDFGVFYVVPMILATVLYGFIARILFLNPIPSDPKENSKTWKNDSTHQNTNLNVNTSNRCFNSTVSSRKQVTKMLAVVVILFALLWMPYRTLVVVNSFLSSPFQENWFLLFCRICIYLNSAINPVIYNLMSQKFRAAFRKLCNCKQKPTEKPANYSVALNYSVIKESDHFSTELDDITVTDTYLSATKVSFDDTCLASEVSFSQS
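TRHR-expressing cells, plated overnight in medium with 10% serum, were loaded with fluo-8 calcium dye at room temperature. After a 10 s baseline, library compound was pin-added and calcium release was recorded kinetically (ex 480/em 530) as agonist response.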
TRHR enhancer: qHTS for Small Molecule Agonists and Allosteric Enhancers of Human TRH Receptor: Primary Screen for Enhancers. enhancement, % at 2 µM. AID 493056, 2011. 0.66% of 360,000 active. Thyrotropin-releasing hormone receptor (Homo sapiens), P34981. TRHR cells, fluo-8 calcium fluorescence, EC20 TRH enhancement; in the data active = enhancement above about 30%
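TRHR-expressing cells loaded with fluo-8 calcium dye were read kinetically (ex 480/em 530) during compound addition, then stimulated with an EC20 of TRH (10 nM final). Enhancement of the Gq-mediated intracellular calcium response was scored.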
D1 potentiator: Potentiators of Human D1 Dopamine Receptor: qHTS; 0.036% of 360,000 active; potentiation, % at 10 µM; HEK293 TREx D1 cells, calcium flux, dopamine EC20 potentiation; in the data active = potentiation above about 30%
D1 antag: Antagonist of Human D 1 Dopamine Receptor: qHTS; HEK293 TREx D1 cells, calcium flux, dopamine EC80; stronger effect = lower value; AID 504652, 2011; D(1A) dopamine receptor (Homo sapiens), P21728; 3.2% of 360,000 active; activity change, negative = inhibition, % at 10 µM; in the data active = activity change below about -30%
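Allosteric or orthosteric antagonism assessed as attenuation of the calcium response to EC80 dopamine, added 180 s after compound, in induced HEK293 Trex D1 cells loaded with no-wash calcium dye.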
D1 agonist: Allosteric Agonists of the Human D1 Dopamine Receptor: qHTS; D(1A) dopamine receptor (Homo sapiens), P21728; HEK293 T-REx D1 cells, calcium flux, agonist mode; activation, % at 2 µM; 1% of 360,000 active; AID 504660, 2011
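Agonism was scored from calcium flux recorded over 180 s (1 read/s) after pintool compound addition, following a 10-cycle baseline. Cells were inducible force-coupled HEK293 TREx D1, plated overnight at 30 C and loaded with no-wash calcium dye.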
Hits are given with their value; – = inactive; · = no result shown; ! = not active in a repeat. Rule as the data show it, unless noted: active = activation above about 30%; inactive = the rest.

SMILES	TRHR agonist	TRHR enhancer	D1 potentiator	D1 antag	D1 agonist
COc1cccc(NC(=O)Cn2c(=O)n(CCC(=O)NCCc3ccc(Cl)cc3)c(=O)c3ccccc32)c1	–	–	–	–	–
CCc1ccc(NC(=O)CNS(=O)(=O)c2c(C)noc2C)cc1	–	–	–	-31.2	–
Nc1nc(-c2ccccn2)nc(N)c1Cc1ccc(Cl)cc1Cl	–	–	51	–	34
COc1ccc(OC)c(NC(=O)c2[nH]c(C)c(C(C)=O)c2C)c1	–	–	–	–	–
CCCCN(C)CCNC(=O)c1cc(=O)[nH]c2ccc(S(=O)(=O)N3CCCCCC3)cc12	–	–	–	–	–
COc1ccc(C)cc1Nc1n[n+](C)c(-c2ccc(O)cc2O)s1	–	–	–	-30.1	–
CCN1CCc2c(sc(NC(=O)Nc3ccc(Cl)c(Cl)c3)c2C(N)=O)C1	159.2	–	–	–	417.5
CCN(CC)S(=O)(=O)c1ccc(C(=O)Nc2nnc(C(C)C)s2)cc1	–	–	–	-40	–
O=C(Cn1c(=O)n(-c2ccc(Cl)cc2)c(=O)c2oc3ccccc3c21)Nc1ccccc1	–	–	–	–	–
CCS(=O)(=O)c1ncc(Cl)c(C(=O)Nc2ccc(S(=O)(=O)N(C)c3ccccc3)cc2)n1	–	–	–	-61!	–
Cc1ccc(-c2cc(C(F)(F)F)c(C#N)c(SCC(=O)Nc3ccccc3F)n2)cc1	–	–	–	–	71.8
O=c1cc(O)c2c(=O)[nH]c(=O)n(-c3ccccc3)c2[nH]1	–	33.0	–	–	–
COc1ccc2ccccc2c1-c1sc(Nc2ccccc2)n[n+]1-c1ccc(F)cc1	–	–	–	-39.6	36.9
Cc1ccc2nc(N(Cc3cccnc3)C(=O)C3COc4ccccc4O3)sc2c1 (stereo unspecified)	–	–	–	·	–
Cn1c(=O)oc2cc(S(=O)(=O)N3CCCC(C(=O)N4CCN(c5ccc(Cl)cc5)CC4)C3)ccc21 (stereo unspecified)	–	–	–	-33.6	–
COc1ccc(C(=O)Nc2ccccc2C(=O)OCc2cc(=O)n3c4c(sc3n2)CCCC4)cc1	–	–	–	–	–
O=[N+]([O-])c1ccc(N2CCSCC2)cc1	–	–	–	-38	–
Cc1ccc2c(CN3CCN(C(=O)c4ccc(Br)cc4)CC3)cc(=O)oc2c1	–	–	–	–	–
O=C(CSc1nc2ccccc2o1)Nc1ccccc1	–	–	–	-37	–
O=C(COc1ccc(C(=S)N2CCOCC2)cc1Cl)Nc1ccccc1Cl	–	34	–	–	–
Cc1nn(-c2ccccc2)c(Cl)c1/C=N/Nc1ccc(Cl)c(C(=O)O)c1	–	–	–	–	–
CC1=C(C(=O)OCC2CCCCC2)C(c2ccc(Cl)cc2)CC(=O)N1 (stereo unspecified)	–	–	–	–	–
O=C1C(c2ccc(C(F)(F)F)cc2)=C(Nc2ccc(Cl)cc2)c2ccccc21	–	–	–	–	–
COc1cccc(-c2csc3nc[nH]c(=O)c23)c1	–	–	–	-34	–
CCN1C(=NCCc2c[nH]c3ccccc23)N[C@@H](c2ccccc2)C(C(=O)OC)=C1C	–	–	–	–	48.8!
SMILES	TRHR agonist	TRHR enhancer	D1 potentiator	D1 antag	D1 agonist
CCCn1cc(CN2CCN(Cc3ccc(C)o3)C(CCO)C2)c(C)n1 (stereo unspecified)	–	–	–	-35.9	–
C#CCOCCOCCOCCNc1nc(N2CCN(C(=O)Cn3cc(CCCCN)nn3)CC2)nc(N2CCN(C(=O)Cn3cc(CC(C)O)nn3)CC2)n1 (stereo unspecified)	–	–	–	-32	–
CCOC(=O)C1=C(C)NC(C)=C(C(=O)OCC)C1C(=O)OCC(=O)N(C)C1CCS(=O)(=O)C1 (stereo unspecified)	–	–	–	-36	–
Cc1nc2c(Cl)cccc2c2c1CC(CBr)O2 (stereo unspecified)	–	–	–	-31	–
COc1ccc(CCNC(=O)c2nc(SCc3ccccc3F)ncc2Cl)cc1OC	–	–	–	–	33.5
O=C(CNC(=O)c1ccccc1)OC(C(=O)Nc1ccc2c(c1)OCO2)c1ccccc1 (stereo unspecified)	–	–	–	–	–
CC(C)(C)c1ccc(C(=O)NNC(=O)c2cccc(-n3cnnn3)c2)cc1	–	–	–	–	–
Cc1ccccc1NC(=O)Cn1nc(-c2ccc(F)cc2)c2cnc3ccccc3c21	–	–	–	-36.9	–
CC(C(=O)Nc1ccc(F)c(F)c1F)N(C)CC(=O)Nc1ccccc1Br (stereo unspecified)	–	–	–	-31	–
Nc1ccc(C23CC4CC(CC(CO)(C4)C2)C3)cc1	–	–	–	–	–
O=C(NCC(c1cccs1)S(=O)(=O)c1cccs1)c1ccc(Cl)cc1 (stereo unspecified)	–	–	–	·	–
CCc1cccc(OCC(=O)Nc2ccc(C)c(S(=O)(=O)N3CCCCCC3)c2)c1	–	–	–	–	33.4
CCCCOc1ccc(-c2cc(C(F)(F)F)c(C#N)c(SCC(=O)O)n2)cc1	–	–	–	–	68
COc1ccc(CN/C(C)=C(/C#N)C(N)=O)cc1OC	–	–	–	-66	–
COc1ccc(CC(=O)N/N=C(\C)c2cccnc2)cc1	–	–	–	–	–
COc1ccc(-n2c(=O)c3ccccc3n(Cc3ccccc3C)c2=O)c(OC)c1	–	–	–	–	–
COc1ccc(/C=c2\s/c(=C/C(=O)c3ccc(C)cc3)[nH]c2=O)cc1OC	36	–	–	–	64
Cc1oc2cc3oc(=O)c(CCC(=O)NCc4ccccn4)c(C)c3cc2c1C	–	–	–	–	–
O=c1c2cc(Br)ccc2nc(-c2ccc(Cl)cc2)n1O	–	–	–	–	107.2
COc1ccc(-c2nc3c4ccccc4n(CC(=O)Nc4cc(F)ccc4F)c(=O)n3n2)cc1	–	–	–	·	–
Cc1oc(C)c2c(=O)cc(-c3ccc4c(c3)OCO4)cc(OC(=O)c3ccccc3Br)c12	–	–	–	–	–
N#Cc1ccc(CSCC(=O)O)cc1	–	–	–	–	–
O=C(COC(=O)C12CC3CC(CC(C3)C1)C2)Nc1nccs1	–	–	–	-34	–
CCc1ccc(-n2nc3cc(C)c(NC(=O)c4cc(Cl)ccc4OC)cc3n2)cc1	–	–	–	–	–
COc1ccc(CCNc2nccn(-c3ccc(C)c(C)c3)c2=O)cc1OC	–	–	–	-44.4	–
CCOc1cccc(C(=O)Nc2ccc3[nH]ncc3c2)c1	–	–	–	-32	–
CCc1ccc(-n2nc(CO)c(C(=O)NCc3ccccn3)n2)cc1	–	–	–	–	–
Cc1cccc(N2CCN(C(=O)Cn3c(C)c4cnn(-c5ccccc5)c(=O)c4c3C)CC2)c1C	–	–	–	–	–
CCOc1ccc2ncc3c(-c4ccccc4)nn(CC(=O)Nc4cccc(F)c4)c3c2c1	–	–	–	–	–
CC(C)c1ccc(S(=O)(=O)NCc2ccc3c(c2)CCN3C(=O)c2ccccc2)cc1	–	–	–	–	–
